Test [1] is described as follows: Caspase-3/7 induction in CHO-K1 cells by small molecules, qHTS cell viability counter screen (AID 1346979). Note: nearly all actives have a fitted effect of over 35% in size. Note: potency is the fitted concentration of half-maximal effect. The method in brief: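 Seeding: 1,500 CHO-K1 cells/well. Rest: 5hr, 37C. Treatment: compounds in DMSO, 16hr. Read: CellTiter-Fluor, 1hr, fluorescence.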
A short description of test [2]: Caspase-3/7 induction in CHO-K1 cells by small molecules, qHTS assay (AID 1346980). Note: nearly all actives have a fitted effect of over 15% in size. The method in brief: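 Luminescent Caspase-Glo 3/7 read (30min, room temperature) quantified apoptosis induction. Cells were wild-type CHO-K1, treated with compound for 17hr at 37 C and 5% CO2.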
A general note: Quantitative high-throughput screening tests each substance at several concentrations.

The nature of test [3]: Caspase-3/7 induction in HepG2 cells by small molecules, qHTS cell viability counter screen (AID 1346981). Note: nearly all actives have a fitted effect of over 30% in size. Note: potency is the fitted concentration of half-maximal effect. The method in brief: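 Treatment of HepG2 cells with DMSO-delivered compounds ran 16 hr at 37 C following a 5-hr pre-incubation of 2,000 cells/well. CellTiter-Fluor fluorescence, read after 1 hr, served as the viability measure in a qHTS format.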
For test [4], the target named is Nuclear receptor subfamily 1 group I member 2 (Homo sapiens) (UniProt O75469). In words: Human pregnane X receptor (PXR) small molecule agonists, qHTS assay (AID 1346982). Note: nearly all actives have a fitted effect of over 35% in size. Note: potency is the fitted concentration of half-maximal effect. In short, it runs like this:
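Stable HepG2 line reporting PXR-mediated CYP3A4 expression via luciferase. Treatment: 24 hr with compounds in DMSO at 37 C. Detection: ONE-Glo luminescence.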

The target of test [5] is Acetylcholinesterase (Homo sapiens) (UniProt P22303). In words: Acetylcholinesterase (AChE) small molecule antagonists: colormetric cell-based qHTS assay (AID 1347395; calls by dose curve; note: nearly all actives have a fitted effect of over 30% in size). In short, it runs like this: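 Quantitative HTS in attached SH-SY5Y cells: 30 min compound exposure, then 90 min with acetylthiocholine and DTNB at 37 C; colour from thiocholine reports AChE activity.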
Acetylcholinesterase (Homo sapiens), sequence (P22303 whole entry, looked up): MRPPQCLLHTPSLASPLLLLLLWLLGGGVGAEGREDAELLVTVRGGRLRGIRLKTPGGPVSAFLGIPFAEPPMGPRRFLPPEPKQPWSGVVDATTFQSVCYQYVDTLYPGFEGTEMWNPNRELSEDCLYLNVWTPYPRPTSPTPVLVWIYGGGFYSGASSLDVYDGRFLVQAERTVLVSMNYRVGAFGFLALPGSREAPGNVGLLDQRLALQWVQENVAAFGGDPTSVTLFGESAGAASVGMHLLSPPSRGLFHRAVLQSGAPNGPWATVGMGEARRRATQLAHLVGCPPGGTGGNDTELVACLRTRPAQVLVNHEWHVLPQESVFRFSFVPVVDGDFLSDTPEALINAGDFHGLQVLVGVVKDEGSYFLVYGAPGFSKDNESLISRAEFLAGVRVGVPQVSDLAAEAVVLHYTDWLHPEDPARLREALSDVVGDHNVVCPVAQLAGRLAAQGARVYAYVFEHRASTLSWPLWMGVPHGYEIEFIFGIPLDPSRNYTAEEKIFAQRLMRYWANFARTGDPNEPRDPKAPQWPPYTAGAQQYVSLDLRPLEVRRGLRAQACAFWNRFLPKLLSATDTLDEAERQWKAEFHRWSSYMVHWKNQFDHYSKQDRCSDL
For test [6] the target is unchanged. In words: Acetylcholinesterase (AChE) small molecule antagonists: enzyme-based qHTS assay (AID 1347397; calls by dose curve; note: nearly all actives have a fitted effect of over 55% in size). To be noted: Potency: AChE enzyme activity inhibition. The method in brief: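 First, recombinant human AChE (50 mU/mL as dispensed) received test compound or DMSO. Second, plates stood 30 min at room temperature. Third, DTNB and acetylthiocholine were added, followed by 10 min at room temperature and colorimetric detection.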

For test [7] the target is unchanged. In words: Acetylcholinesterase (AChE) small molecule antagonists: fluorescence cell-based qHTS assay (AID 1347398; calls by dose curve; note: nearly all actives have a fitted effect of over 50% in size). To be noted: Potency: AChE activity. The method in brief:
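Homogeneous quantitative HTS format. SH-SY5Y cells seeded at 2,000 per well settle overnight at 37 C. Compound pretreatment runs 30 min (37 C, 5% CO2); substrate/probe mix then reacts 40 min at RT before reading 490/520 nm.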

For test [8] the target is unchanged. Briefly: Acetylcholinesterase (AChE) small molecule antagonists: enzyme-based qHTS assay with human liver microsomes (AID 1347399; calls by dose curve; note: nearly all actives have a fitted effect of over 60% in size). The note with it: Potency: qHTS inhibition. The method in brief: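 Recombinant human AChE (50 mU/mL in the enzyme mix) and human liver microsomes (0.25 mg/mL final) were preincubated with compound and NADPH (0.25 mg/mL final) for 30 min at 37 C. Acetylthiocholine/DTNB was then added; thiocholine was read colorimetrically after 10 min at room temperature.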

The target in test [9] is Cytochrome P450 2D6 (Homo sapiens) (UniProt P10635). Briefly: Cytochrome P450 Family 2 Subfamily D Member 6 (CYP2D6) small molecule antagonists: luciferase reporter qHTS assay (AID 1671196). Note: nearly all actives have a fitted effect of over 50% in size. Note: potency is the fitted concentration of half-maximal effect. The method in brief: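 Chemicals tested for interference with CYP2D6 activity; proluciferin substrate, NADPH regeneration, 1 h at room temperature, luminescent detection.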
Cytochrome P450 2D6 (Homo sapiens), sequence (P10635 whole entry, looked up): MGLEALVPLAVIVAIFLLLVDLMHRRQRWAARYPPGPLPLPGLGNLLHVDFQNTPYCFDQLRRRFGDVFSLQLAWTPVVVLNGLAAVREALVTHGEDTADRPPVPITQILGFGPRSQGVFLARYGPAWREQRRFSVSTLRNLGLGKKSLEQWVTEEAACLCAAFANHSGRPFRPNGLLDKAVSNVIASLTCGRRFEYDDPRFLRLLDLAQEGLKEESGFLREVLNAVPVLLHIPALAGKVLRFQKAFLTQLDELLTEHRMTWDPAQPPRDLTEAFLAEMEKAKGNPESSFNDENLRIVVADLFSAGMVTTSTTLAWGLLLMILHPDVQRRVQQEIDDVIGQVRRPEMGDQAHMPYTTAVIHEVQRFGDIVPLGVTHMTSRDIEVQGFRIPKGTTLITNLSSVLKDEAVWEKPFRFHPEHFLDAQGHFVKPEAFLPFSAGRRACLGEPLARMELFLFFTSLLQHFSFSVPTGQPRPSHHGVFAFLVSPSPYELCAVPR
In general terms: In a reporter assay the amount or activity of a reporter protein is the signal.

For test [10], the target named is Cytochrome P450 2C19 (Homo sapiens) (UniProt P33261). Briefly: Cytochrome P450 Family 2 Subfamily C Member 19 (CYP2C19) small molecule antagonists: luciferase reporter qHTS assay (AID 1671197). Note: nearly all actives have a fitted effect of over 65% in size. Note: potency is the fitted concentration of half-maximal effect. In short, it runs like this: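 CYP2C19 P450-Glo, 1536-well qHTS. Cpd + enzyme/proluciferin substrate 10 min RT; + NADPH regen, 37C 1 h; stop with luciferin detection reagent, 20 min RT, luminescence (RLU). Pos ctrl ketoconazole.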
Cytochrome P450 2C19 (Homo sapiens), sequence (P33261 whole entry, looked up): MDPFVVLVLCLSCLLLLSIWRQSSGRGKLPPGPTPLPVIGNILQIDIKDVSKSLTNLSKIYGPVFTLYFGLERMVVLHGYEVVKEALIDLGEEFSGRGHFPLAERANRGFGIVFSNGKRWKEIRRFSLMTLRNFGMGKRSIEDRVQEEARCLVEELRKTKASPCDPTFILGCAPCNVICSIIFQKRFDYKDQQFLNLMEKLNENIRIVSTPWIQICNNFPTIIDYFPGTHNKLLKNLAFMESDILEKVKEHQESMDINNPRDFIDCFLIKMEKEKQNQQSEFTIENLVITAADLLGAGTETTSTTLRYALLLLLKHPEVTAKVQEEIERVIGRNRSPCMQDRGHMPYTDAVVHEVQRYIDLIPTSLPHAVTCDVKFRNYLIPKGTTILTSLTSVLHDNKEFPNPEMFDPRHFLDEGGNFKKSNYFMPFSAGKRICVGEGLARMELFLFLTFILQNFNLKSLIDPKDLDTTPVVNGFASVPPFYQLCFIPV

For test [11], the target named is Cytochrome P450 2C9 (Homo sapiens) (UniProt P11712). In words: Cytochrome P450 Family 2 Subfamily C Member 9 (CYP2C9) small molecule antagonists: luciferase reporter qHTS assay (AID 1671198). Note: nearly all actives have a fitted effect of over 50% in size. Note: potency is the fitted concentration of half-maximal effect. In short, it runs like this: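 Enzyme-substrate mix preincubated with compound 10 min at room temperature; reaction started with NADPH regeneration solution, 1 h 37C. Luminescent luciferin product read after 20 min detection reagent.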
Cytochrome P450 2C9 (Homo sapiens), sequence (P11712 whole entry, looked up): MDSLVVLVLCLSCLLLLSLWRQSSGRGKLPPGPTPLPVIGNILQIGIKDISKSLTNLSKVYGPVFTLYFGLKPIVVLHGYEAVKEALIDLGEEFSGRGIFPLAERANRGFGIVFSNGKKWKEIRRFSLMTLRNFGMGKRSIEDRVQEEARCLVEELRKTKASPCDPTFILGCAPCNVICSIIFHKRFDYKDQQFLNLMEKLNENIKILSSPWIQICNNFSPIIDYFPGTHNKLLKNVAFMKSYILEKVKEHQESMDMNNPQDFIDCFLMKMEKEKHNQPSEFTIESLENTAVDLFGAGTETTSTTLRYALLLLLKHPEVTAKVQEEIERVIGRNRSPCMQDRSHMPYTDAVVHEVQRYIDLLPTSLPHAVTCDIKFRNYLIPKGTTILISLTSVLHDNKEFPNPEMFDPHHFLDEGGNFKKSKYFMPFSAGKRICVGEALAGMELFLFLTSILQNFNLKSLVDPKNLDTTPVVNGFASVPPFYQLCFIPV

For test [12], the target named is Cytochrome P450 1A2 (Homo sapiens) (UniProt P05177). In words: Cytochrome P450 Family 1 Subfamily A Member 2 (CYP1A2) small molecule antagonists: luciferase reporter qHTS assay (AID 1671199). Note: nearly all actives have a fitted effect of over 50% in size. Note: potency is the fitted concentration of half-maximal effect. In short, it runs like this:
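Read-out is luminescence from luciferin detection reagent (20 min) proportional to CYP1A2 activity; compounds in DMSO preincubated 10 min with enzyme and proluciferin substrate, then NADPH regeneration solution, 1 h, room temperature.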

Test [13] addresses Voltage-gated inwardly rectifying potassium channel KCNH2 (Homo sapiens) (UniProt Q12809). In words: Human Ether-a-go-go-Related Gene (hERG) channel small molecule antagonists: fluorescence cell-based qHTS assay (AID 1671200). Note: nearly all actives have a fitted effect of over 50% in size. Note: potency is the fitted concentration of half-maximal effect. The method in brief:
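First, 1000 cells per well are seeded and cultured overnight at 37 C. Next, FluxOR II dye is loaded for 1 h at room temperature, protected from light. After 10 more minutes, stimulus is added and fluorescence is read.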
Background: hERG is a cardiac potassium channel; its block is linked to QT prolongation.

Test [14] has as its target Cytochrome P450 3A4 (Homo sapiens) (UniProt P08684). In words: Cytochrome P450 Family 3 Subfamily A Member 4 (CYP3A4) small molecule antagonists: luciferase reporter qHTS assay (AID 1671201). Note: nearly all actives have a fitted effect of over 50% in size. Note: potency is the fitted concentration of half-maximal effect. The method in brief:
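Enzyme and proluciferin substrate are mixed with test chemicals for 10 min, then NADPH regeneration system drives turnover for 1 h at room temperature. A detection reagent halts the reaction; luminescence after 20 min gives relative activity.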

For test [15], the target named is Nuclear receptor subfamily 1 group I member 2 (Rattus norvegicus) (UniProt Q9R1A7). In words: Rat pregnane X receptor (rPXR) activation by small molecules, qHTS assay (AID 1346983). Note: nearly all actives have a fitted effect of over 20% in size. The note with it: rPXR luciferase reporter cells, One-Glo luminescence, 24 h; max activation: active compounds read high. The method in brief: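 Luminescent readout (One-Glo luciferase, 30 min room temperature) followed 24 hr compound treatment at 37 C of rPXR cells plated 2,000 per well and preincubated 5hr; qHTS format with compounds delivered in DMSO.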
Nuclear receptor subfamily 1 group I member 2 (Rattus norvegicus), sequence (Q9R1A7 whole entry, looked up): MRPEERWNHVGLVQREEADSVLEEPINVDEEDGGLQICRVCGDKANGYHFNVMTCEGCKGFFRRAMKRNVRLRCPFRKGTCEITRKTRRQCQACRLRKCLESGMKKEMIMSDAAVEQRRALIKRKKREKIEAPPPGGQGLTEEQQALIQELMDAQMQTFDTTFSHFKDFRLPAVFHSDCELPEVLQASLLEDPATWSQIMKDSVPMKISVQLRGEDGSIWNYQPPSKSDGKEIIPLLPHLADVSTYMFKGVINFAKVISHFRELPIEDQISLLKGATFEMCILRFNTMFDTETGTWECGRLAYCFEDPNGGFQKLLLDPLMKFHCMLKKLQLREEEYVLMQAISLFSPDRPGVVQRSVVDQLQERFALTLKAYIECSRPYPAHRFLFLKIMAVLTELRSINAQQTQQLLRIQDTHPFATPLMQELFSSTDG

The target of test [16] is Nuclear receptor subfamily 1 group I member 2 (Homo sapiens) (UniProt O75469). In words: CYP3A4 induction through human pregnane X receptor (PXR) by small molecules, qHTS assay (AID 1346984). Note: nearly all actives have a fitted effect of over 40% in size. The method in brief:
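After 24 h at 37C with compound, DPX-2 cells (HepG2, co-transfected PXR response element and CYP3A4 promoter-luciferase) got 3uM final P450-Glo Luciferin-IPA for 3 h; One-Glo luminescence followed.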

The target is the same in test [17]. Briefly: Human pregnane X receptor (PXR) activation by small molecules, qHTS assay (AID 1346985). Note: nearly all actives have a fitted effect of over 40% in size. In short, it runs like this:
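DPX-2 cells (HepG2 co-transfected with a PXR response element and a CYP3A4-promoter luciferase construct) were seeded at 2,000 per well, rested 5 hr at 37C, then exposed to DMSO-dissolved compounds for 24 hr. Activation was read as luciferase luminescence.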

This note sets out measurements from PubChem BioAssay (Tox21).

Values joined by “and” are separate entries in the source; they are usually repeats but may differ in a detail not shown here. Equal values may be shown once. Unmarked numbers belong to inactive results. Results filed as inconclusive are left out. Active and inactive are the calls of the source. Unless noted, calls come from the whole dose curve; as a rule, active = well fitted curve in the direction sought with a large enough effect in the repeat runs; inconclusive = weak or mixed curves; inactive = no such curve, though single readings can be large; an effect the other way counts as inactive or inconclusive.
% is set by controls: 0 for no effect and ±100 for the full control effect.

Voltage-gated inwardly rectifying potassium channel KCNH2 (Homo sapiens), sequence (Q12809 whole entry, looked up): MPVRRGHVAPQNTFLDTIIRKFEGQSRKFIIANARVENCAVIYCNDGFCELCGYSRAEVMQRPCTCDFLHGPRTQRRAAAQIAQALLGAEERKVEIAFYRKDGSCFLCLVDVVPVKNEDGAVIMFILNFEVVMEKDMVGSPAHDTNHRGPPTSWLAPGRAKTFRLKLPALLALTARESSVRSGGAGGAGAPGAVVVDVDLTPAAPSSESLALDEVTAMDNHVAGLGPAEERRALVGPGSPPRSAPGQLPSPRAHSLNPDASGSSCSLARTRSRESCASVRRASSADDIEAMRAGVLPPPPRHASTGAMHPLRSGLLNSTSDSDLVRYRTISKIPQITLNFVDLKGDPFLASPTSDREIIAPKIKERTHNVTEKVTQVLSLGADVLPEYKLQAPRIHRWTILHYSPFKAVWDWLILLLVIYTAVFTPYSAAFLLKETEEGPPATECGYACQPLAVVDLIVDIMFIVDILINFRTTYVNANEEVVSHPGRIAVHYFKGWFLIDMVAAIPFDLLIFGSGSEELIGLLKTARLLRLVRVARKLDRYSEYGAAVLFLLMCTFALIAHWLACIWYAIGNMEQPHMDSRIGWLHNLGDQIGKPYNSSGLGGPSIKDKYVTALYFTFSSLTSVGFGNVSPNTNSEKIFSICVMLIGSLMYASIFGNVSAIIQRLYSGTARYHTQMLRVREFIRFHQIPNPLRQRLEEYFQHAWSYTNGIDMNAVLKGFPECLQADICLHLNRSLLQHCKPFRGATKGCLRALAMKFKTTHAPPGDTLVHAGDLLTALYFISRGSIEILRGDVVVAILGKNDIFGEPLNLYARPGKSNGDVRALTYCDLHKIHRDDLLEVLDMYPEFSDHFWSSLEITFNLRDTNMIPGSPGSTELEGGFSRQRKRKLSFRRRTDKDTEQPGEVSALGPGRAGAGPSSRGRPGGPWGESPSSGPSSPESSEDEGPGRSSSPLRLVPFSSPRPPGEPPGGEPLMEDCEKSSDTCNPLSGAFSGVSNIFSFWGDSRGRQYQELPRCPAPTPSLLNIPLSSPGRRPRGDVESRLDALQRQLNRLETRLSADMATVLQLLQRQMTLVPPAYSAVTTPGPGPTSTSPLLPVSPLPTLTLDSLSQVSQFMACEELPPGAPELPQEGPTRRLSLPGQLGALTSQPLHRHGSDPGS
Nuclear receptor subfamily 1 group I member 2 (Homo sapiens), sequence (O75469 whole entry, looked up): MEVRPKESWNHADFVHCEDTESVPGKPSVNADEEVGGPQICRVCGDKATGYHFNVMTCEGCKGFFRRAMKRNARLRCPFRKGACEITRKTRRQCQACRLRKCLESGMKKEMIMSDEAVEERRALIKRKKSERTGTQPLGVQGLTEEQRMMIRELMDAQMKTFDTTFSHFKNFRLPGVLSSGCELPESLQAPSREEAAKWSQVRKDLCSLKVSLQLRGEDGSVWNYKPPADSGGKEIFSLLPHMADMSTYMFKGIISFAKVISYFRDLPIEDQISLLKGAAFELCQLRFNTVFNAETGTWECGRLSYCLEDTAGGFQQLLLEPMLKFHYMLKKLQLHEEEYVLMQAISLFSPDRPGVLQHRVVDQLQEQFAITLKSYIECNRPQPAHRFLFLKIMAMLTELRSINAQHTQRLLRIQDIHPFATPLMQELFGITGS
Cytochrome P450 3A4 (Homo sapiens), sequence (P08684 whole entry, looked up): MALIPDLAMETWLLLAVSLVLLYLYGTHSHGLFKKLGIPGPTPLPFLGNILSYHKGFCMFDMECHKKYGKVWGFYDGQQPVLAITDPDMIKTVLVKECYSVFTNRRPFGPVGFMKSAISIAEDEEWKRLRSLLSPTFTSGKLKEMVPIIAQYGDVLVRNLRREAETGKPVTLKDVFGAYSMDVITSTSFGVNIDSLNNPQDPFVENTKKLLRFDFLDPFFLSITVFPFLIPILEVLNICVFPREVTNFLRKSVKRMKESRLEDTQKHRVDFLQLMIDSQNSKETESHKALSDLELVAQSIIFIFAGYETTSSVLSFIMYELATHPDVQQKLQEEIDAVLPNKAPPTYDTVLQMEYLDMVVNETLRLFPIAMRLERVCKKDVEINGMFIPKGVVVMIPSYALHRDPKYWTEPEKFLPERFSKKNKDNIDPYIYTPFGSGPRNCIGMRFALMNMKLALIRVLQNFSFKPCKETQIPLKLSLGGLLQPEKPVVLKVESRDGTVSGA

As to `CC(C)CC(C)N` (centres undefined), the Potency result in [1], in [2], in test [3], in [4], in test [5] and in test [6] was “inactive” each time. The Potency entry in [7], in test [8], in test [9], in test [10], in test [11] and in test [12] was “inactive” throughout. Also, the Potency entry in test [13] and in test [14] was “inactive” in each case.

For `N#CCc1ccc(Cl)cc1`, the Potency result in test [1], in test [2], in test [3], in test [4], in [5] and in test [6] was “inactive” in each case. Further, the Potency result in [7], in [8], in [9], in test [11], in [13] and in test [14] was “inactive” throughout. Besides, the figures for the Potency in test [10] and in [12] were 39.9 µM (active) and 31.7 µM (active), respectively.

Take `COc1ccc(N)cc1N`: the Potency in test [1] was 22.4 µM (active) and 29.4 µM (active); in [3] it was 56.2 µM (active); in test [4], 11.2 µM (active) and 33 µM (active); in [9], 10.3 µM (active) and 17.1 µM (active); in [10], 732 nM (active) and 3.83 µM (active); in [11] it was 41.2 µM (active) and 24.2 µM (active). For the same compound, the Potency in test [14] is 11.6 µM (active). For the same compound, the Potency entry in [2], in [5], in test [6], in test [7], in test [8] and in test [13] was “inactive” in each case.

As for `FC(F)(F)c1cccc(C2=CCN(CCc3ccc4ccccc4c3)CC2)c1`, the Potency result in test [1], in test [2], in test [3], in test [4], in [16] and in test [17] was “inactive” throughout. Moreover, the Potency entry in test [10], in [11] and in test [14] was “inactive” in each case. The max activation in [15] is -2.77%. Besides, the Potency in [9] is 195 nM (active); in test [13], 1.69 µM (active).

As for `N#Cc1ccc(O)cc1`, the Potency result in test [1], in test [2], in test [3], in test [4], in test [5] and in [6] was “inactive” in each case. The Potency entry in test [7], in test [8], in test [9], in test [11], in [12] and in test [13] was “inactive” throughout. For the same compound, the Potency result in test [14] was “inactive”. Also, in test [10], the Potency is 89.4 µM (active).

Consider `CC(C)C(=O)Cl`, for which the Potency result in [1], in test [2], in [3], in [4], in [5] and in test [6] was “inactive” in each case. Besides, the Potency entry in test [7], in test [8], in [9], in test [10], in [11] and in [13] was “inactive” each time. Further, in test [14], the Potency result is “inactive”.

Regarding `O=C1C=CC(=O)c2ccccc21`, the Potency in [1] is 5.45 µM (active); in test [3], 61.1 µM (active); in [9], 15900 nM (active); in test [10], 14.2 µM (active); in test [11], 11.2 µM (active); in test [12], 25.2 µM (active). The Potency is 21.9 µM (active) in test [13] and 15.9 µM (active) in [14]. The Potency result in test [2], in test [4], in test [5], in test [6], in test [7] and in test [8] was “inactive” each time.

Regarding `C[C@@H]1O[C@@H](O[C@H]2C[C@@H](O)[C@]3(CO)[C@H]4[C@H](O)C[C@]5(C)[C@@H](C6=CC(=O)OC6)CC[C@]5(O)[C@@H]4CC[C@]3(O)C2)[C@H](O)[C@H](O)[C@H]1O`, the Potency entry in test [1], in test [2], in test [3], in test [4], in test [17] and in [5] was “inactive” each time. The Potency result in [6], in test [7], in test [8], in [9], in test [10] and in test [11] was “inactive” in each case. For the same compound, the Potency result in [13] and in test [14] was “inactive” in each case. Also, in test [15], the max activation is 0.399% and -3.08%.
